# Assay results taken from ChEMBL document CHEMBL3988442, “University of Dundee, Small-Polar-MMV Screening Library” (2021).
# Screen size: about 69,000 compounds; about 1,000 (1.4%) showed an effect of 50% or more. The entries come from a sample that favours strong results as a whole.
# Test system: Leishmania donovani
# Experiment: Leishmania intramacrophage assay
# Format: functional, organism-based
# Set-up: scale not given: in the data most compounds retested in dose-response had high values
smiles,measurement,setting,value
Nc1cc2c(nn1)CCN(C(=O)CC1CCCCC1)C2,Percent Effect,30 µM,25.14%
CCOC(=O)C1(Cc2ccccc2)CCCN(Cc2nccn2CC)C1 (stereo unspecified),Percent Effect,"30.3 µM, […]",51.2%
CCOC(=O)C1(CCOC)CCCN(Cc2nccn2CC)C1 (stereo unspecified),Percent Effect,"30.3 µM, […]",-5.772%
CCOC(=O)C1(Cc2cccc(OC)c2)CCCN(Cc2ncc[nH]2)C1 (stereo unspecified),Percent Effect,"30.3 µM, […]",-0.9604%
CN(C)C(=O)CNC(=O)c1ccc(Cl)cc1F,Percent Effect,"30 µM, 30.03 µM",-10.55%
Br.Cc1ccc(N(CC(=O)c2ccc(Br)cc2)C2=NCCCCC2)cc1,Percent Effect,"30 µM, 30.03 µM",57.51%
Br.O=C(CN(C1=NCCCC1)c1ccccc1)c1ccccc1,Percent Effect,"30 µM, 30.03 µM",-5.499%
COc1ccc(CN(Cc2c[nH]cn2)CC2CCCO2)c(OC)c1.O=C(O)CC(O)(CC(=O)O)C(=O)O (stereo unspecified),Percent Effect,"30.3 µM, […]",20.29%
Cc1noc(C)c1CN1CCc2ncnc(-c3cccnc3)c2CC1.O=C(O)C(F)(F)F.O=C(O)C(F)(F)F,Percent Effect,"30.3 µM, […]",26.97%
Cc1cc2c(N3CCC(N(C)Cc4cnn(C)c4)CC3)ncnc2s1,Percent Effect,"30.3 µM, […]",31.66%
Cc1cc2c(N3CCC(N(C)CCc4cnn(C)c4)CC3)ncnc2s1,Percent Effect,"30.3 µM, […]",2.228%
Cc1sc2ncnc(N3CCC(N(C)Cc4cnn(C)c4)CC3)c2c1C,Percent Effect,"30.3 µM, […]",50.06%
Cc1oc(C)c(C(=O)Nc2ccccn2)c1C,Percent Effect,"30.3 µM, […]",0.1995%
Cc1cc(N2CCc3c(ncn3C)C2)n2nc(C(F)(F)F)nc2n1,Percent Effect,"30.3 µM, […]",17.99%
COCCn1cncc1CN1CCCC(C)(c2ccccc2)C1 (stereo unspecified),Percent Effect,"30.3 µM, […]",-2.364%
CC1(c2ccccc2)CCCN(Cc2cncn2C2CC2)C1 (stereo unspecified),Percent Effect,"30.3 µM, […]",33.62%
CC1(c2ccccc2)CCCN(Cc2cncn2C2CCCC2)C1 (stereo unspecified),Percent Effect,"30.3 µM, […]",95.34%
Cc1ccc(C2(CN(C)Cc3c(C)nn(C)c3C)CCNCC2)nc1,Percent Effect,"30.3 µM, […]",37.1%
Cc1ccc(C2(CN(C)Cc3sccc3C)CCNCC2)nc1,Percent Effect,"30.3 µM, […]",56.47%
Cc1ccc(C2(CN(C)Cc3snnc3C)CCNCC2)nc1,Percent Effect,"30.3 µM, […]",37.33%
Cc1cccc(-c2noc(CN3CCCC(Cn4cncn4)C3)n2)c1 (stereo unspecified),Percent Effect,"30 µM, 30.03 µM",23.08%
CC(C)c1cncnc1N1CC[C@H](N2CCOCC2)[C@H](CCCO)C1,Percent Effect,"30.3 µM, […]",26.26%
CCc1ccc(C2CC(=O)Nc3cc(OC)c(NS(C)(=O)=O)cc32)o1 (stereo unspecified),Percent Effect,"30.3 µM, […]",-14.18%
CCCC(=O)Nc1cc2c(cc1OC)NC(=O)CC2c1ccc(CC)o1 (stereo unspecified),Percent Effect,"30.3 µM, […]",77.7%
CCc1ccc(C2CC(=O)Nc3cc(NS(C)(=O)=O)ccc32)o1 (stereo unspecified),Percent Effect,"30.3 µM, […]",14.16%
Cc1cc(CN2CCN(Cc3cc(C#N)ccc3F)CC2)no1,Percent Effect,"30.3 µM, […]",28.56%
Cc1ccnc(OC[C@@]23CCO[C@@H]2CCN(c2ncc(F)cn2)C3)n1.O=C(O)C(F)(F)F,Percent Effect,"30.3 µM, […]",22.41%
CC(CN1CCCC1=O)NC(=O)c1cc(Cl)c2c(c1)OCO2 (stereo unspecified),Percent Effect,"30.3 µM, […]",-42.28%
O=C(N[C@@H]1CCNC[C@H]1O)c1ccc(F)c(Cl)c1,Percent Effect,"30 µM, 30.03 µM",13.21%
O=C(N[C@@H]1CCNC[C@H]1O)c1ccc(F)c(F)c1,Percent Effect,"30.3 µM, […]",-28.62%
O=C(N[C@@H]1CCNC[C@H]1O)c1ccc(-c2ccc(F)cc2)cc1,Percent Effect,"30.3 µM, […]",72.82%
Cc1nc(CN2CCOC(Cn3cccn3)C2)nc2ccccc12 (stereo unspecified),Percent Effect,30 µM,18.44%
Cc1nn(C)c2nc(N3CCC(C(O)Cc4ccccc4)CC3)sc12 (stereo unspecified),Percent Effect,"30.3 µM, […]",58.21%
Cc1nn(C)c2nc(N3CCC(C(O)c4nccn4C)CC3)sc12 (stereo unspecified),Percent Effect,"30.3 µM, […]",-0.9674%
Cc1nn(C)c2nc(N3CCC(C(O)c4ccccn4)CC3)sc12 (stereo unspecified),Percent Effect,"30.3 µM, […]",50.06%
Cc1ccc(N2CCC(C(O)Cc3ccccc3)CC2)nn1 (stereo unspecified),Percent Effect,"30.3 µM, […]",17.05%
Cc1nc(N)sc1C(=O)N1CCC(C(O)Cc2ccccc2)CC1 (stereo unspecified),Percent Effect,"30.3 µM, […]",8.209%
Cc1nn(C)c2nc(N3CCN(Cc4nccn4C)CC3)sc12,Percent Effect,"30.3 µM, […]",15.9%
CN(C)C[C@@H]1CN(C(=O)Cc2ccc3ccccc3c2)C[C@@H]1CO,Percent Effect,"30.3 µM, […]",-3.237%
CC(C)N1CC2(CCC1=O)CCN(C(=O)c1cc(F)ccc1Cl)CC2,Percent Effect,"30.3 µM, […]",18%
COc1ccc(CCNC(=O)CN2CCOCS2(=O)=O)cc1,Percent Effect,"30.3 µM, […]",0.9024%
CCc1noc(C2CCCCN2C(=O)c2ccccc2)n1 (stereo unspecified),Percent Effect,"30.3 µM, […]",-11.89%
CCc1noc(C2CCCCN2C(=O)c2ccc3c(c2)OCO3)n1 (stereo unspecified),Percent Effect,"30.3 µM, […]",61.74%
CCc1noc(C2CCCCN2C(=O)c2cccnc2)n1 (stereo unspecified),Percent Effect,"30.3 µM, […]",-10.93%
O=C1C(CS(=O)(=O)Nc2ccc(Br)cc2)=NC(=O)n2cccc21,Percent Effect,"30.3 µM, […]",-27.67%
CCc1noc(CN(CC)C(=O)c2ccc3ncsc3c2)n1,Percent Effect,"30.3 µM, […]",-21.19%
CN(Cc1n[nH]c(=O)n1CCc1ccccc1F)S(C)(=O)=O,Percent Effect,"30.3 µM, […]",22.43%
COc1cccc2c1OCC(C(=O)N1CCN(CCS(C)(=O)=O)CC1)C2 (stereo unspecified),Percent Effect,"30.3 µM, […]",2.664%
Cc1c[nH]c(CN2CCC3(CCCN(Cc4ccc(F)c(F)c4)C3)C2)n1 (stereo unspecified),Percent Effect,"30.3 µM, […]",53.74%
Fc1ccc(CN2CCCC3(CCN(Cc4ncc[nH]4)C3)C2)cc1F (stereo unspecified),Percent Effect,"30.3 µM, […]",24.4%
Cc1ccc(CN2CCC3(CCCN(Cc4ccc(F)c(F)c4)C3)C2)o1 (stereo unspecified),Percent Effect,"30.3 µM, […]",-12.81%
